Compounds without any hit were thinned out: in the full panel of roughly 83,000, 20% have a hit.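 Compound tested at a single concentration for 48 hours in 96-well plates; a percent growth value below 10 was scored as active.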 Values without a mark were called inactive. Active and inactive are the calls of the source.

Assay in all cases: NCI-60 one-dose screen, 48 h (100 = growth as untreated, 0 = no growth, -100 = all killed)
Common to all, as to conditions: 10 µM unless noted

Test [1] has as its system NCI-H23 lung.
Test [2] deals with NCI-H226 lung.
The test system of test [3] is NCI-H322M lung.
Test [4] deals with HOP-62 NSCLC.
Test [5] deals with NCI-H460 lung.
Test [6] has as its system HOP-92 NSCLC.
Test [7] relates to NCI-H522 lung.
Test [8] has as its system A549/ATCC NSCLC.
The subject of test [9] is 786-0 renal.
Test [10] relates to COLO 205 colon.
In test [11] the test system is DU-145 prostate.
Test [12] deals with K-562 leukemia.
The subject of test [13] is MALME-3M melanoma.
Test [14] relates to MDA-MB-231 breast.
In test [15] the test system is RXF 393 renal.
For test [16], the system named is SF-268 CNS.
The test system of test [17] is SF-295 CNS.
Test [18] concerns SF-539 CNS.
Test [19] has as its system UACC-257 melanoma.
Test [20] deals with M14 melanoma.

With `O=C(NCCN1CCOCC1)OCc1ccc2c(Cl)cc(Cl)c(O)c2n1`, the growth in test [1] was 72.8%; in test [2], 94.6%; in test [3], 66.9%; in [4], 47.8%; in test [5], 63.7%; in test [6], 77.3%. The growth is 81% in [7]; 56.8% in test [8]; 81.9% in test [9]; 109% in [10]; 57.7% in [11]; 31.7% in test [12]. Also, the growth in [13] was 73.4%; in test [14] it was 93.8%; in test [15] it was 77.3%; in test [16] it was 57.3%; in test [17] it was 49.2%; in test [18], 77.9%. Further, the growth in test [19] was 89.1%; in test [20], 54.6%.
Regarding `CNC(=O)c1cc(Oc2ccc3c(c2)sc2nc(-c4cc(C(F)(F)F)cc(C(F)(F)F)c4)cn23)ccn1`, the growth in [1] is 44.8%; in test [2], 26.8%; in test [3], 89.8%; in test [4], 25.4%; in [5], 38.3%; in test [6], 27%. Also, the growth was 35% in test [7]; 39.5% in [8]; 61.3% in test [9]; 55.3% in [10]; 67.7% in test [11]; 29.4% in test [12]. Moreover, the growth is 47.1% in test [13]; 48.2% in [14]; 79.8% in test [15]; 65.1% in [16]; 36.2% in test [17]; 52.4% in [18]. Further, the results for the growth in test [19] and in test [20] were 34.5% and 69.3%, respectively.
In the case of `Cc1cc(=O)n(C(=S)Nc2ccc(Cl)cc2)c2cc(O)ccc12`, the growth in [1] is 85.6%; in [2] it was 80.5%; in test [3] it was 97.7%; in test [4], 84.1%; in [5], 110%; in [6], 84.6%. Moreover, the growth in test [7] is 94.9%; in test [8], 106%; in test [9], 109%; in test [10], 103%; in test [11], 109%; in [12], 113%. For the same molecule, the growth in test [13] is 91.5%; in [14] it was 92.4%; in [15], 99.7%; in test [16] it was 102%; in test [17] it was 99.8%; in test [18], 101%. For the same molecule, the growth in test [19] was 110%; in test [20] it was 108%.
Turning to `C=C1CC[C@@H]2C(C)(C)[C@H](O)CC[C@@]2(C)[C@@H]1COc1ccc2ccc(=O)oc2c1`, the growth in test [1] is 40.7%; in test [2], 28.5%; in [3], 92.4%; in test [4], 45.9%; in test [5] it was 90.5%; in [6] it was 72.4%. The growth in [7] was 32.8%; in test [8] it was 51.5%; in test [9], 93%; in test [10], 68.7%; in test [11], 56.9%; in test [12] it was 41.9%. Also, the growth in [13] was 74.3%; in test [14], 84%; in [15], 101%; in test [16], 68.3%; in test [17], 48%; in [18], 88.4%. Moreover, the growth in [19] is 69.4%; in test [20] it was 53.3%.
Turning to `Cc1cc(N2CCN(CC(=O)Nc3ccc4c(ccn4Cc4ccccc4)c3)CC2)nc(N2CCOCC2)n1`, the growth in test [1] was 83.8%; in test [2] it was 84.3%; in test [3], 90.4%; in [4] it was 91.1%; in [5] it was 95.2%; in test [6], 45.4%. Also, the growth in [7] was 73.8%; in [8], 73.6%; in test [9] it was 84.6%; in test [10], 98.2%; in test [11] it was 95.4%; in test [12] it was 60.5%. The growth in test [13] was 85.7%; in test [14], 93.4%; in test [15], 63.9%; in [16], 92.9%; in test [17] it was 84%; in [18], 98.2%. Besides, the growth in test [19] is 80.2%; in test [20] it was 90.1%.
Consider `COC(=O)c1ccc2c(c1)c1c(C)c3cnccc3c(C)c1n2C`, for which the growth in test [1] was -47.1% (active); in test [2] it was -41.1% (active); in test [3] it was -14% (active); in test [4], -24.7% (active); in test [5] it was -32.4% (active); in test [6], -16.6% (active). Moreover, the growth in test [7] was -65.1% (active); in [8], -17% (active); in [9] it was -63.4% (active); in test [10], -39.9% (active); in test [11], -4.07% (active); in [12] it was 1.64% (active). Also, the growth is -73.7% (active) in test [13]; -16.7% (active) in test [14]; -76.1% (active) in test [15]; 3.86% (active) in [16]; -10.5% (active) in [17]; -37.5% (active) in test [18]. For the same molecule, the growth in test [19] is -41.4% (active); in [20], -88.6% (active).
Regarding `COc1ccc(C/C(C)=C(\c2ccc(Cl)cc2)c2ccc(OCCCN(C)C)cc2)cc1`, the growth was 88.1% in test [1]; 108% in [2]; 90.1% in [3]; 92.9% in [4]; 56.6% in [5]; 52.9% in [6]. Also, the growth in test [7] is 89.1%; in test [8], 68.7%; in test [9], 76.1%; in test [10], -66.7% (active); in test [11], 102%; in [12] it was -7.99% (active). Moreover, the growth is 80% in test [13]; 83.3% in [14]; 72.4% in test [15]; 88.6% in test [16]; 105% in test [17]; 84.7% in test [18]. For the same molecule, the growth in [19] is 91.5%; in test [20], 48.7%.
As to `CCOC(=O)c1c(C)nc2ccccc2c1/C=C/c1ccc(F)cc1`, the growth in test [1] was 51.3%; in test [2], 73.9%; in [3], 94.7%; in test [4], 80.9%; in test [5] it was 81.7%; in [6], 42.1%. Further, the growth in test [7] is 53.8%; in [8] it was 57.7%; in test [9], 79.5%; in test [10], 83.6%; in test [11], 89.6%; in test [12] it was 50%. For the same molecule, the growth in test [13] was 98.7%; in test [14], 75.9%; in test [15], 101%; in test [16] it was 85.2%; in test [17], 67.7%; in test [18], 81%. Also, the figures for the growth in [19] and in [20] were 83% and 86.5%, respectively.
